# Test results: PubChem BioAssay AID588342 (National Center for Advancing Translational Sciences (NCATS), 2011)
# In all, about 360,000 compounds went through this assay and about 25,000 (6.9%) were called active. About 9% were inconclusive and are not listed. The list comes from a sample in which actives are over-represented; it also holds similar structures and randomly drawn compounds. A number with no mark means an inactive call. The call rests on the fitted dose curve; in most records, active means well fitted inhibition curve with a large enough effect; inconclusive means small, poorly fitted or top-dose-only effect; inactive means flat fitted curve, though single readings scatter.
# Molecular target: Luciferin 4-monooxygenase (Photinus pyralis) (UniProt P08659)
# Sequence (P08659 whole entry, looked up): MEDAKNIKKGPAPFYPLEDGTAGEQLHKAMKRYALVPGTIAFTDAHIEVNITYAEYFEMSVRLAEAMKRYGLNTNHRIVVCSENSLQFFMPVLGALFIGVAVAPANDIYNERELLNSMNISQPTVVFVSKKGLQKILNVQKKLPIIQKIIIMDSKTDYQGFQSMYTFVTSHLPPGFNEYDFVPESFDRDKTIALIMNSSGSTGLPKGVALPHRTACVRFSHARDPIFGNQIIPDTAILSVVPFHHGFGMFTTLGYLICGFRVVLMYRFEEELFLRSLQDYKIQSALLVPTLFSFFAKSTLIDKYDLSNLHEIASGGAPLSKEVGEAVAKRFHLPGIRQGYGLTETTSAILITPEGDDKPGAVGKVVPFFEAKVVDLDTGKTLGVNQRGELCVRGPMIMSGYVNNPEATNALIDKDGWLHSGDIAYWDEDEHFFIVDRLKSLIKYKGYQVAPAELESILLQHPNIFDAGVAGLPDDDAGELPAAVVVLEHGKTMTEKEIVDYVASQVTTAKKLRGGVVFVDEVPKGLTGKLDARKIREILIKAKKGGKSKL
# Assay: qHTS profiling assay for firefly luciferase inhibitor/activator using purifed enzyme and Km concentrations of substrates (counterscreen for miR-21 project); further: nearly all actives have a fitted effect of over 55% in size;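 on activity change, negative = inhibition: plate controls were vehicle for no effect and reference inhibitor for full effect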
# Conditions: purified FLuc, luminescence inhibition; series mostly up to 57.5 µM; activity change, negative = inhibition: at the top concentration
# From the text: MLPCN Grant: 1 R21 NS059478-01 (miR-21 grant) Assay Provider: NCGC NCGC Assay Overview: Firefly (Photinus pyralis) luciferase is one of the most commonly used transcriptional reporters for a number of reasons. It is considered one of the more dynamically responsive reporters -that is, responsive to changes in reporter transcription - as it requires no post-translational modifications and is enzymatically active directly after protein synthesis (Wood, 1998). Additionally, the half-life of the luciferase protein is short relative to other reporter-gene products (Wood, 1995). Whereas reporters with long half-lives potentially allow for increased signal due to accumulation of reporter-gene product, once accumulated in the cell, dynamic changes in reporter-gene expression may be difficult to detect(Fan and Wood, 2007; Almond et al., 2004). It has been shown that wild-type P. pyralis luciferase has a half-life of approximately […] hours in mammalian cells (Thompson et al., 1991). Firefly luciferase reporter-gene assays are also generally considered one of the most sensitive assay types (Wood, 1995; Wood, 1998). Although light produced in a bioluminescence reaction is of lower intensity than that produced during fluorescence emission, this is offset by little to no background light inherent to luminescent assays. Thus the luciferase reporter can be expressed at much lower levels than fluorescent proteins while still providing robust signal. # However, it was initially observed, in 1991, by Thompson et al., that compounds that resemble the substrates of firefly luciferase (FLuc) can act as competitive inhibitors of the enzyme, and that these compounds, upon interaction with luciferase in the cell, can actually stabilize the protein and increase its half-life. Accumulated intracellular FLuc protein can be measured as an increase in luminescence signal, upon addition of detection reagents (which contain high concentrations of FLuc substrates) commonly used in high-throughput screening. In cell-based reporter gene assays that use FLuc as the reporter gene to quantitate the potential influence of a given compound against the target biology, this apparent increase in luminescence can mistakenly be interpreted as identification of a compound that is active against the target of interest. This is the case for the miR-21 FLuc reporter gene assay used to identify inhibitors of the miR-21 pathway (PubChem AID 2289) - compounds of interest will inhibit miR-21 biogenesis/expression or activity, and are identified by causing an increase in luminescence, due to increased FLuc translation. However, FLuc inhibitory compounds that stabilize the FLuc protein will give an identical read-out, making it difficult to distinguish compounds that are active against the target from those active against FLuc. Previous profiling work to determine the prevalence of compounds that affect FLuc enzymatic activity (PubChem AID 411) identified that ~3% of the MLSMR library (then at ~72K) inhibited FLuc. […] Since the MLSMR had grown to ~350K compounds, and since it was expected that a significant percentage of compounds found active in the miR-21 FLuc assay would be FLuc inhibitors, the library was screened for activity against FLuc using a biochemical assay of purified FLuc and KM concentrations of FLuc substrates (D-luciferin and ATP).
# NCGC Assay Protocol Summary: Reagents: 50mM Tris acetate, pH 7.5; 10mM Mg acetate; 10uM D-luciferin (Sigma #L9504); 10uM ATP; 0.01% Tween-20; 0.05% BSA; 10nM P. pyralis luciferase (Sigma #L9506) Control compounds used were two known firefly luciferase inhibitors (compounds (2) and (5) in Auld et al., 2010), and DMSO. […]
SMILES,"activity change, negative = inhibition",Potency
CCc1ccc(NC(=O)CN2C(=O)CCSc3ccc(S(=O)(=O)N4CCCC4)cc32)cc1,2.18%,–
CCc1cc(=O)oc2c(C)c(OCC(=O)NCCN3CCOCC3)ccc12,2.46%,–
Cc1ccc(-c2cc(C(=O)NCc3cn(C)nc3C)c3cc(Br)ccc3n2)cc1,–,1.9 µM (active)
CCOc1cc(/C=C/C(=O)OCC(=O)NCCN2C(=O)CSC2=O)ccc1OCC(C)C,0.543%,–
O=C(CC(NCc1cccnc1)C(=O)O)Nc1ccc(O)cc1 (configuration not stated),-1.49%,–
COc1ccc(CC(=O)Nc2nnc3n2CCS3)cc1OC,-3.34%,–
COc1cc(C(=O)N2CCN(C(=O)COc3cccc(C)c3)CC2)cc(OC)c1OC,3.42%,–
CCOc1ccc(NC(=O)CN(C)C(=O)CSc2ccccc2)cc1OCC,7.49%,–
CC(OC(=O)c1ccc(NS(=O)(=O)c2ccc3[nH]c(=O)[nH]c3c2)cc1)C(=O)Nc1cccc(Cl)c1Cl (configuration not stated),2.36%,–
CCOC(=O)c1ccc(NC(=O)c2nc(SCc3ccc(F)cc3)ncc2Cl)cc1,-7.43%,–
CCc1ccccc1NC(=O)CSc1nnc(-c2ccccc2)c(-c2ccccc2)n1,-4.53%,–
CC(C)NC(=O)C(=O)N/N=C/c1ccco1,5.52%,–
COc1ccc(CN(C)C(=O)c2cc(-c3ccc(C)cc3C)nc3ccccc23)c(OC)c1OC,-1.21%,–
CC(C)(C)c1ccc(C(=O)NCC(c2ccc(Cl)cc2)N2CCOCC2)cc1 (configuration not stated),-10.9%,–
CC(C(=O)NC1CCCCC1)N1C(=O)c2cccc3cccc1c23 (configuration not stated),-0.249%,–
Cc1ccc(CCNC(=O)c2ccc3c(c2)nc2n3CCC(C)C2)cc1 (configuration not stated),-11.4%,–
COC(=O)c1sccc1S(=O)(=O)N(CC(=O)Nc1ccc(C)c(F)c1)c1ccc(C)c(C)c1,-5.87%,–
CSCCC(NC(=O)c1ccco1)C(=O)OCC(=O)Nc1ncc(Cl)c(C)c1Cl (configuration not stated),3.55%,–
CCC(=O)N1c2ccccc2CC1C(=O)N1CCN(c2ccccc2)CC1 (configuration not stated),2.76%,–
Cc1nn(CC(=O)N/N=C/c2ccc(F)cc2)c(C)c1[N+](=O)[O-],-0.587%,–
COc1cc(/C=N\Nc2ccc([N+](=O)[O-])cn2)ccc1OCC(=O)O,-16.9%,–
Oc1ccc(N=Cc2sc3ccccc3c2Cl)cc1,–,5.36 µM (active)
COc1cc(Cl)c(C)cc1NC(=O)CCc1nc2cccnc2n1Cc1cccs1,-15.4%,–
CCOC(=O)CNC(=O)CSc1nc2cccnc2n1CC,1.81%,–
CC(=O)n1c(C=Nc2ccccc2)c(O)c2ccccc21,–,16.9 µM (active)
Cc1ccc(CNC(=O)CC(NC(=O)c2ccccc2)c2ccccc2)cc1 (configuration not stated),6.17%,–

SMILES,"activity change, negative = inhibition",Potency
Cc1nonc1C(=O)N/N=C/c1ccc(O)cc1,–,6.01 µM (active)
COc1ccc(C(=O)Nc2cccc(S(C)(=O)=O)c2)cc1,–,16.9 µM (active)
CC1=NN(c2ccc(Cl)c(C(=O)O)c2)C(=O)/C1=C/c1ccc(-c2ccccc2[N+](=O)[O-])o1,–,4.78 µM (active)
Cc1ccc(S(=O)(=O)N2CC(O)C[C@H]2C(=O)OCC(=O)Nc2ccc(N3CCOCC3)cc2)cc1C (some centres not stated),-11.1%,–
O=c1c2c(nc3nc[nH]n13)CCC2,-0.341%,–
CSc1oc(-c2cccs2)nc1S(=O)(=O)c1ccc(Br)cc1,-9.22%,–
CCC(=O)c1cc(F)ccc1OCC(=O)Nc1ccc2c(c1)OCCO2,-1.51%,–
COc1cc(OC)c(C(=O)NC2CCCCCC2)cc1OC,-18.4%,–
Cc1c(Cl)cccc1NC(=O)C1CCCN(c2ncnc3onc(C)c23)C1 (configuration not stated),10.6%,–
Cc1ccc(-c2nn(-c3ccccc3)cc2CN(Cc2ccccc2)C(=O)CCC(=O)O)o1,-0.788%,–
O=C(NCCc1ccccc1)c1cnc2sc(N3CCCC3)nn2c1=O,0.37%,–
Cc1occc1C(=O)Nc1nnc(-c2ccncc2)s1,-0.684% [at 2.3 µM],–
Cc1csc(SCC(=O)Nc2sccc2C#N)n1,–,2.13 µM (active)
O=C(Nc1ccc(C(=O)O)c(O)c1)c1ccccc1,–,15.1 µM (active)
Cc1cc[n+](-c2[nH]c(=O)sc2/C=N/NC(=O)c2ccccc2[O-])cc1C,0.934%,–
CCc1nc(SCC(=O)NNC(=O)c2ccc(C)cc2)c2ccccc2n1,-2.39%,–
COc1ccc(NC(=O)c2cc(-c3cc(OC)c(OC)c(OC)c3)nc3ccccc23)c(OC)c1,-14.7%,–
COc1ccc(C2CC(c3cccs3)=NN2c2ccccc2)cc1 (configuration not stated),–,21.3 µM (active)
Cc1cc(C)cc(NC(=O)Cc2csc(C)n2)c1,-10.2%,–
COc1ccc(NC(=O)c2cnc(Nc3ccc(C)c(Cl)c3)c3ccccc23)cc1OC,-0.0929%,–
N#C/C(=C\c1ccccc1F)c1nc2ccccc2c(=O)[nH]1,7.06%,–
CC(C)(C)c1ccc(SCCc2ccncc2)cc1,–,26.9 µM (active)
COc1ccc(C(=O)C2CCCN(C(=O)c3cc(C)on3)C2)cc1F (configuration not stated),-0.241%,–
CCOc1cc(/C=C2\SC(N3CCCCC3)=NC2=O)ccc1O,–,10.7 µM (active)
O=C(O)c1cccc(NC(=S)N/N=C/c2c[nH]c3ccccc23)c1,–,0.757 µM (active)
COc1ccc(OC)c(NC(=O)Cn2c(=O)n(Cc3ccccc3)c(=O)c3ccccc32)c1,-0.577%,–
